Results: PubChem BioAssay AID743427 (Vanderbilt Specialized Chemistry Center, 2014)

Biological target: Metabotropic glutamate receptor 8 (Rattus norvegicus) (UniProt P70579)
Experiment: mGlu8 glutamate curve leftward shift by modulators, SAR follow-up, mechanism study for mGlu8/mGlu7 PAM project, cell-based, rat receptor, Ga15, calcium, 10 µM (AID 743427)
Details: rat mGlu8/Ga15, Fluo-4 calcium, glutamate CRC; glutamate CRC left shift; at 10 µM; stronger effect = higher value

`COC(=O)c1ccc(-n2c(C)cc(C(=O)CSc3ccc(NC(C)=O)cc3)c2C)cc1` showed a fold shift of 4.77.
